Reference: PubChem BioAssay (Tox21)
Where “and” joins values, the source holds several entries; their conditions need not be identical. Equal entries are not always repeated. Records with an inconclusive call do not appear. Where a call stands in place of a potency, no number is given. Where a structure was tested more than once in an assay, its records may differ in their call. Calls of active or inactive are those of the source. Calls come from the whole dose curve; as a rule, active = well fitted inhibition curve with a large enough effect in the repeat runs; inconclusive = weak or mixed curves; inactive = flat fitted curve, though single readings scatter.

Target: Voltage-gated inwardly rectifying potassium channel KCNH2 (Homo sapiens) (UniProt Q12809)
Assay: Human Ether-a-go-go-Related Gene (hERG) channel small molecule antagonists: fluorescence cell-based qHTS assay (AID 1671200); note: nearly all actives have a fitted effect of over 50% in size
Settings: hERG-U2OS cells, FluxOR thallium flux fluorescence; series mostly up to 76.8 µM
From the text: National Center for Advancing Translational Sciences [NCATS]
U.S. Environmental Protection Agency [EPA]
National Institutes of Environmental Health Sciences [NIEHS]
National Toxicology Program [NTP]
U.S. Food and Drug Administration [FDA]
Mutations in the hERG channel cause Long QT (LQT) syndrome. LQT syndrome is a cardiac disorder which can cause ventricle arrhythmia and sudden death. Additionally, compounds which block the hERG channel can cause acquired LQT syndrome. Several FDA approved drugs have been removed from the market due to their hERG blocking activity. A cell-based hERG channel inhibition assay can be used to screen chemical compounds that inhibit hERG channel. This assay measures hERG channel activity using thallium ions as surrogate ions to measure potassium into the cells.
Tox21 Assay Protocol Summary:
hERG-U2OS cells were resuspended in culture medium and dispensed into 1536-well, black wall/clear-bottom plates at 1000cells/well/3uL using a Multidrop Combi dispenser (Thermo Fisher, Waltham, MA). After plates were incubated at 37 C overnight, 3 uL of Loading Buffer provided by FluxOR II Potassium Ion Channel Assay kit (Thermo, Carlsbad, CA) was added to each well. The assay plates were then incubated at room temperature in the dark for 1h. […] After the assay plates were incubated at room temperature for 10 min, 1 uL of Stimulus Buffer provided by FluxOR II Potassium Ion Channel Assay kit was added into each well and fluorescence intensity (480nm excitation/540nm emission) was continuously measured for 2 min at 1 second intervals using a Functional Drug Screening System (FDSS) 7000EX kinetic plate reader (Hamamatsu, Japan).
Potency is the fitted concentration of half-maximal effect.

Voltage-gated inwardly rectifying potassium channel KCNH2 (Homo sapiens), sequence (Q12809 whole entry, looked up): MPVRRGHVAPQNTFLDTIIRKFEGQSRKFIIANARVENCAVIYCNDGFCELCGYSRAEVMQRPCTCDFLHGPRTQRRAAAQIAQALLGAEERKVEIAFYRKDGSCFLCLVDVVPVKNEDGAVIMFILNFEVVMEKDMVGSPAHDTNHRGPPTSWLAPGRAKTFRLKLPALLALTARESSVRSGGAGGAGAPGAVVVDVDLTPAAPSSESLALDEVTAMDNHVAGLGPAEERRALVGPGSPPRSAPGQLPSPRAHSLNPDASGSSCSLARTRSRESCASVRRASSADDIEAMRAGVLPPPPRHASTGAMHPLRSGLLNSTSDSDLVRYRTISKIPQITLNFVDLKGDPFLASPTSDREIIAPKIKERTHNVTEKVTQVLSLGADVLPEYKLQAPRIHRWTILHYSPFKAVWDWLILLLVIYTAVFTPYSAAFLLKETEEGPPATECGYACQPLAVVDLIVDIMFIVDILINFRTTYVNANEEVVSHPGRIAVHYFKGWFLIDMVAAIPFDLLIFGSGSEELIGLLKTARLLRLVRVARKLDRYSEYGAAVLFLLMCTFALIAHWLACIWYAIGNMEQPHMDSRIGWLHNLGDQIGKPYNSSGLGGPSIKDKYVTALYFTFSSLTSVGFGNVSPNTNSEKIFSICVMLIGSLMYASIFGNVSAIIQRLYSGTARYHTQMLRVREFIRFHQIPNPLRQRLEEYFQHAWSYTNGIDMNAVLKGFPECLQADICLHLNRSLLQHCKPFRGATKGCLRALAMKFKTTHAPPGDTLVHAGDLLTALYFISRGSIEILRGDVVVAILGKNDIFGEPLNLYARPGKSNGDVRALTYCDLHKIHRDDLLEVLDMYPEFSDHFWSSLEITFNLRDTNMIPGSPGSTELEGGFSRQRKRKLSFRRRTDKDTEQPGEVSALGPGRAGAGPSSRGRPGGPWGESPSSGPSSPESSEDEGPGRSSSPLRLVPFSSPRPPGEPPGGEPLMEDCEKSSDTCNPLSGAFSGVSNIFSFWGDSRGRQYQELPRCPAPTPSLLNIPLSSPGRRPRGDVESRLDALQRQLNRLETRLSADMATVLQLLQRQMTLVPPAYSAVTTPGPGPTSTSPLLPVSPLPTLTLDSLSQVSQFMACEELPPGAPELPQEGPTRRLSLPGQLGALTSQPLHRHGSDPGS

Structure (SMILES)	Potency
Nc1cccc(N)n1	inactive
O=C(Cl)c1ccc(C(=O)Cl)cc1	inactive
CC(=O)CC(=O)N(C)C	inactive
Cc1ccc([N+](=O)[O-])cc1N	inactive
C=C1C[C@]23C[C@@]1(O)CC[C@H]2[C@@]12C=C[C@H](O)[C@@](C)(C(=O)O1)[C@H]2[C@@H]3C(=O)O	inactive
Cc1ccc(Cl)cc1	inactive
CC[N+](CC)(CC(=O)Nc1c(C)cccc1C)Cc1ccccc1	24.5 µM (active) and inactive
CC(C)(CO)CO	inactive
OC1CCCCC1	inactive
CCn1cc(C(=O)O)c(=O)c2cc3c(cc21)OCO3	inactive
CCOC(=O)c1ccc(O)cc1	inactive
NC(N)=S	inactive
COC(=O)/C=C\C(=O)OC	inactive
CCc1cccc(CC)c1N	inactive
Cc1cc(CC(=O)O)n(C)c1C(=O)c1ccc(Cl)cc1	inactive
OCC(CO)(CO)CO	inactive
Cc1ccc(C)c(S(=O)(=O)O)c1	inactive
COc1ccccc1[N+](=O)[O-]	inactive
Cc1cc(C)c(O)c(C)c1	inactive
C=CC(C)(C)C	inactive

Structure (SMILES)	Potency
NCCNCCNCCN	inactive
Nc1cccc(C(F)(F)F)c1	inactive
CC1=CC(=O)CC(C)(C)C1	inactive
CCCN(CCC)C(=O)SCC	inactive
CC(C)=CCC/C(C)=C/C=O	inactive
CC(=O)OC(C)(C)C1CC=C(C)CC1 (stereo not given)	inactive
O=C(NCC1CCCCN1)c1cc(OCC(F)(F)F)ccc1OCC(F)(F)F (stereo not given)	15.2 µM (active) and 9.52 µM (active)
O=[N+]([O-])c1ccccc1C(F)(F)F	inactive
OCCOCCOCCOCCOCCO	inactive
CCCCCC(C)=O	inactive
O=[N+]([O-])c1cc(C(F)(F)F)ccc1Cl	inactive
CS(=O)(=O)c1ccc(Cl)cc1	inactive
CCCCCCCCO	inactive
Cc1cccc(C)c1[N+](=O)[O-]	inactive
CC(=O)C(C)C	inactive
CN1CCCC1=O	inactive
CC(O)CNCC(C)O (stereo not given)	inactive
NC(=O)NC(N)=O	inactive
COC(=O)CCCCC(=O)OC	inactive
NC(=O)c1ncn([C@@H]2O[C@H](CO)[C@@H](O)[C@H]2O)n1	inactive
